About 79,000 compounds went through this panel and 15% of them were active in at least one assay; those are over-represented in the sample as a whole. A number with no mark means an inactive call. Cut-off read from the data, not from the text of the source: active = growth inhibition above about 70%; inactive = the rest.

One assay is described as follows: NCI Yeast Anticancer Drug Screen. Data for the rad50 strain (AID 155).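 Note: 0% = growth of vehicle-only cultures of the same strain.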 As to conditions: S. cerevisiae rad50 strain growth inhibition; at 50.0 µM; hits give high values. In outline: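 Genetically altered yeast (DNA repair pathway); compound treatment; growth inhibition vs vehicle ctrl.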
With `CCOC(=O)CCc1c[nH]c2ccccc12`, the growth inhibition is -12.3%.
With `CC(=O)Nc1nc(C)c(CC/C=C/c2ccc([N+](=O)[O-])cc2)c(=O)[nH]1`, the growth inhibition is 4.75%.
The same measure, in the same setting: for `C=C1C(=O)OC2C=C(C)C3C(OC(=O)c4ccccc4)CC(C)(O)C3CC12` (stereo not given) the value was 1.4%; for `CCOc1nc(N)nc(C)c1N=Nc1ccc(O)cc1`, -5.7%; for `Nc1ccc(C(=O)N/C(=C\c2cccc([N+](=O)[O-])c2)c2nc3ccc(Cl)cc3[nH]2)cc1`, -10.1%.
Still for that read-out and setting: for `O=C1c2ccccc2C(=O)N1/N=C\c1ccc(O)cc1` the value was 6.8%; for `CCOc1ccc(C(=O)OC(C)C)cc1`, 26.5%; for `CC1=NN(c2ccccc2)C(=O)C1=C1SCCCS1`, -14.2%.
Still for that read-out and setting: for `Clc1ccc2c(c1)N(C1CCCN(Cc3ccccc3)C1)c1ccccc1S2` (stereo not given) the value was 45.5%.
Regarding `COc1ccc(C(CC(=O)c2ccccc2)C(=O)c2ccc3c(c2)OCO3)cc1` (stereo not given), the growth inhibition was -40%.
As for `O=C(OC(=O)c1ccc(Cl)cc1)c1ccc(Cl)cc1`, the growth inhibition was -4.65%.
Still for that read-out and setting: as for `CSC(=S)Nc1nc2ccc(Cl)cc2s1`, the figure is -1.45%; as for `CCOc1nc(OCC)c2cnn(C)c2n1`, 6.3%; as for `COc1ccc([N+](=O)[O-])c(OC)c1`, 4.4%.
The same measure, in the same setting: as for `C/C(=N\NC(=O)c1ccncc1)c1ccc(Cl)cc1Cl`, the figure is 5.85%; as for `COc1cc(-c2ccccc2)c(OC)cc1CCl`, 4.05%.
On to `CCOC(=O)C(=O)C(CCc1ccc2ccc3cccc4ccc1c2c34)C(=O)OCC` (stereo not given), for which the growth inhibition was 10.2%.
Still for that read-out and setting: as for `O=c1[nH]c2ccccc2nc1/C=C(\O)c1ccc([N+](=O)[O-])cc1`, the figure is 1.55%; as for `O=C(NCCO)c1ccc(Cl)cc1`, -23.6%.
On the same count and under the same terms, for `Cc1cc(N=Nc2ccccc2)c2cccnc2c1N` the value was -3.85%.
The same measure, in the same setting: for `CCCCNC(=O)C(C)S(=O)(=O)c1ccc(C)cc1` (stereo not given) the value was 6.6%; for `Cc1ccc(C(=O)c2cc3c([nH]c4ccccc43)c(C)c2C(=O)O)cc1`, 15.8%.
With `CC(=O)N=Cc1ccccc1O`, the growth inhibition was -27.8%.
For the molecule `O=C(Nc1ccccc1)c1cccc(F)c1`, the growth inhibition was -2.9%.
On to `O=C(O)CNC(=O)CNC(=O)CNC(=O)CNC(=O)CNC(=O)OCc1ccccc1`, for which the growth inhibition is 38.2%.
Same read-out and setting: as for `CCCCNC(=O)OCCN=c1c2ccccc2ccc2ccccc12`, the figure is -25.6%.
Same read-out and setting: for `CCn1c(O)c(C=Nc2ccccc2)s/c1=N/Nc1nc(C)cs1` the value was -45.3%; for `CCCCC(=O)N/N=C/c1c[nH]c2ccc(Br)cc12`, 4.3%; for `Cc1ccc(OCc2ccccc2)n[n+]1[O-]`, -20.6%.
The same measure, in the same setting: for `Cc1cc(C)n(-c2ccc(Cl)nn2)n1` the value was 9.25%.
In the case of `N/N=C/c1ccc2ccccc2n1`, the growth inhibition is -14.4%.
Still for that read-out and setting: for `COC(=O)CC(=O)/C(=C/C(C/C=C(\C(=O)CC(=O)OC)C(=O)OC)OC)C(=O)OC` (stereo not given) the value was 40.1%; for `CC1(C)C2CC=C(CCO)C1C2` (stereo not given), -2.85%.
For `CCCOC(C)OCCC#CCC(C)OC(=O)CC(Cl)(Cl)Cl` (stereo not given), the growth inhibition is -13.8%.
The same measure, in the same setting: for `Cc1cc(=NO)cc(C)n1O` the value was 43.5%.
On the same count and under the same terms, as for `CC(=O)Nc1nc(C)c(CC/C=C/c2ccc([N+](=O)[O-])cc2)c(Cl)n1`, the figure is 8.9%; as for `COc1cc(/C=C2/C(=O)N(C(=O)c3ccc(Cl)cc3)N=C2C)cc(OC)c1OC`, 10%.
Same read-out and setting: for `CC(=O)NNc1nc(C)c(C(/C=C/c2ccc(/C=C/C(=N\NC(=O)c3ccncc3)c3sc(NNC(C)=O)nc3C)cc2)=N/NC(=O)c2ccncc2)s1` the value was -16.6%; for `COC(=O)NC(C(F)(F)F)(C(F)(F)F)P1(=O)OCCCO1`, 54.5%; for `CSc1ccc(C(=O)c2ccc(SC)cc2)cc1`, 5.65%.

Another assay in a line: NCI Yeast Anticancer Drug Screen. Data for the mec2-1 strain (AID 157). As to conditions: S. cerevisiae mec2-1 strain, at 50.0 µM, hits give high values. A digest of the protocol:
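Readout is yeast growth inhibition, normalised to vehicle-treated controls, in the mec2-1 strain exposed to compound.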
Take `CCOC(=O)CCc1c[nH]c2ccccc12`: the growth inhibition was -17.1%.
With `CC(=O)Nc1nc(C)c(CC/C=C/c2ccc([N+](=O)[O-])cc2)c(=O)[nH]1`, the growth inhibition is 32.6%.
The same measure, in the same setting: as for `C=C1C(=O)OC2C=C(C)C3C(OC(=O)c4ccccc4)CC(C)(O)C3CC12` (stereo not given), the figure is -41.4%; as for `CCOc1nc(N)nc(C)c1N=Nc1ccc(O)cc1`, 6.2%; as for `Nc1ccc(C(=O)N/C(=C\c2cccc([N+](=O)[O-])c2)c2nc3ccc(Cl)cc3[nH]2)cc1`, -21.4%.
The same measure, in the same setting: as for `O=C1c2ccccc2C(=O)N1/N=C\c1ccc(O)cc1`, the figure is -3.6%; as for `CCOc1ccc(C(=O)OC(C)C)cc1`, 4.15%.
In the case of `CC1=NN(c2ccccc2)C(=O)C1=C1SCCCS1`, the growth inhibition was -25.4%.
Still for that read-out and setting: for `Clc1ccc2c(c1)N(C1CCCN(Cc3ccccc3)C1)c1ccccc1S2` (stereo not given) the value was 7.65%; for `COc1ccc(C(CC(=O)c2ccccc2)C(=O)c2ccc3c(c2)OCO3)cc1` (stereo not given), -50.5%; for `O=C(OC(=O)c1ccc(Cl)cc1)c1ccc(Cl)cc1`, 25.9%.
Still for that read-out and setting: for `CSC(=S)Nc1nc2ccc(Cl)cc2s1` the value was 6.75%; for `CCOc1nc(OCC)c2cnn(C)c2n1`, 1.75%.
Still for that read-out and setting: for `COc1ccc([N+](=O)[O-])c(OC)c1` the value was -19.1%; for `C/C(=N\NC(=O)c1ccncc1)c1ccc(Cl)cc1Cl`, 7.15%; for `COc1cc(-c2ccccc2)c(OC)cc1CCl`, 2.95%.
Turning to `CCOC(=O)C(=O)C(CCc1ccc2ccc3cccc4ccc1c2c34)C(=O)OCC` (stereo not given), the growth inhibition is 20.9%.
On the same count and under the same terms, for `O=c1[nH]c2ccccc2nc1/C=C(\O)c1ccc([N+](=O)[O-])cc1` the value was -10.6%; for `O=C(NCCO)c1ccc(Cl)cc1`, -26.3%.
The same measure, in the same setting: for `Cc1cc(N=Nc2ccccc2)c2cccnc2c1N` the value was -4.2%.
`CCCCNC(=O)C(C)S(=O)(=O)c1ccc(C)cc1` (stereo not given): the growth inhibition was 16.4%.
On the same count and under the same terms, as for `Cc1ccc(C(=O)c2cc3c([nH]c4ccccc43)c(C)c2C(=O)O)cc1`, the figure is -9.55%.
The same measure, in the same setting: as for `CC(=O)N=Cc1ccccc1O`, the figure is -16%; as for `O=C(Nc1ccccc1)c1cccc(F)c1`, -20.8%.
On the same count and under the same terms, as for `O=C(O)CNC(=O)CNC(=O)CNC(=O)CNC(=O)CNC(=O)OCc1ccccc1`, the figure is -0.25%; as for `CCCCNC(=O)OCCN=c1c2ccccc2ccc2ccccc12`, -31.4%.
Turning to `CCn1c(O)c(C=Nc2ccccc2)s/c1=N/Nc1nc(C)cs1`, the growth inhibition is -55.2%.
Same read-out and setting: for `CCCCC(=O)N/N=C/c1c[nH]c2ccc(Br)cc12` the value was 6.05%; for `Cc1ccc(OCc2ccccc2)n[n+]1[O-]`, -16.8%.
`Cc1cc(C)n(-c2ccc(Cl)nn2)n1`: the growth inhibition was 8.35%.
The same measure, in the same setting: as for `N/N=C/c1ccc2ccccc2n1`, the figure is -12.6%; as for `COC(=O)CC(=O)/C(=C/C(C/C=C(\C(=O)CC(=O)OC)C(=O)OC)OC)C(=O)OC` (stereo not given), 22.8%; as for `CC1(C)C2CC=C(CCO)C1C2` (stereo not given), -5.8%.
The same measure, in the same setting: as for `CCCOC(C)OCCC#CCC(C)OC(=O)CC(Cl)(Cl)Cl` (stereo not given), the figure is -21.4%; as for `Cc1cc(=NO)cc(C)n1O`, 21%.
Same read-out and setting: as for `CC(=O)Nc1nc(C)c(CC/C=C/c2ccc([N+](=O)[O-])cc2)c(Cl)n1`, the figure is 32.9%; as for `COc1cc(/C=C2/C(=O)N(C(=O)c3ccc(Cl)cc3)N=C2C)cc(OC)c1OC`, -5.75%.
With `CC(=O)NNc1nc(C)c(C(/C=C/c2ccc(/C=C/C(=N\NC(=O)c3ccncc3)c3sc(NNC(C)=O)nc3C)cc2)=N/NC(=O)c2ccncc2)s1`, the growth inhibition was -7.35%.
Still for that read-out and setting: as for `COC(=O)NC(C(F)(F)F)(C(F)(F)F)P1(=O)OCCCO1`, the figure is 59.9%.
On the same count and under the same terms, as for `CSc1ccc(C(=O)c2ccc(SC)cc2)cc1`, the figure is 15.8%.

The record behind these values is PubChem BioAssay (NCI).
